Reference: PubChem BioAssay (EPA / NIEHS)
Records with an inconclusive call do not appear. Active and inactive are the calls of the source. How the source made its calls: active means hit-call score of the fitted dose curve at least 0.9, where 1 is the maximum; inconclusive means response in the unintended direction; inactive means score below 0.9.

Experiments:
[1] = target: human AMP-activated Protein Kinase, alpha 1 (AMPKa1), PRKAA1 (gene 5562) (UniProt Q13131); test: NVS_ENZ_hAMPKa1: NovaScreen (NVS) Enzymatic Assay for human AMP-activated Protein Kinase, alpha 1 (AMPKa1) (AID 2283130)
Outline: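 Compounds were screened in duplicate at 25 uM, and those reaching ~30% inhibition were titrated up to 50 uM. The enzyme was recombinant human AMPKα1, and kinase turnover was read by fluorescence/mobility shift 1 h post-dosing as loss of signal versus DMSO.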

[2] = target: human Aurora Kinase A - serine/threonine-protein Kinase 6 (AurA), AURKA (gene 6790) (UniProt O14965); test: NVS_ENZ_hAurA: NovaScreen (NVS) Enzymatic Assay for human Aurora Kinase A - serine/threonine-protein Kinase 6 (AurA) (AID 2283142)
Outline: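 Recombinant human AurA activity read by fluorescence after mobility-shift separation of product from substrate; 1 hour incubation. Chemicals first run in duplicate at 25 uM, then concentration series to 50 uM if over threshold; fitted relative to DMSO.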

[3] = target: human Fibroblast Growth Factor Receptor 1 (FGFR1), FGFR1 (gene 2260) (UniProt P11362); test: NVS_ENZ_hFGFR1: NovaScreen (NVS) Enzymatic Assay for human Fibroblast Growth Factor Receptor 1 (FGFR1) (AID 2283159)
Outline: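 Cell-free recombinant kinase with fluorescent substrate, product separated by electrophoretic mobility shift; read 1 hour after dosing, loss of signal relative to DMSO. Initial screen in duplicate at 25 uM, actives followed in concentration series.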

[4] = target: human Phosphatase and Tensin Homolog (PTEN), PTEN (gene 5728) (UniProt P60484); test: NVS_ENZ_hPTEN: NovaScreen (NVS) Enzymatic Assay for human Phosphatase and Tensin Homolog (PTEN) (AID 2283203)
Outline: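 Loss of fluorescent product signal after mobility-shift separation reports PTEN activity, recombinant human enzyme, 1 h after compound addition. Single 25 uM duplicate screen, then concentration-response on actives; DMSO baseline.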

[5] = target: human Protein Tyrosine Phosphatase Non-receptor Type 2 (PTPN2), PTPN2 (gene 5771) (UniProt P17706); test: NVS_ENZ_hPTPN2: NovaScreen (NVS) Enzymatic Assay for human Protein Tyrosine Phosphatase Non-receptor Type 2 (PTPN2) (AID 2283207)
Outline: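 Activity measured as fluorescence after mobility-shift separation of substrate and product, 1 h after compound. Duplicate single-point 25 uM primary testing, concentration series for actives; inhibition scored as signal loss relative to DMSO baseline.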

[6] = target: human Protein Tyrosine Phosphatase Receptor Type C (PTPRC), PTPRC (gene 5788) (UniProt P08575); test: NVS_ENZ_hPTPRC: NovaScreen (NVS) Enzymatic Assay for human Protein Tyrosine Phosphatase Receptor Type C (PTPRC) (AID 2283212)
Outline: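 Absorbance-based phosphatase activity of human PTPRC protein extracted from yeast was measured 1 h post-dosing. Compounds first tested at 25 uM in duplicate, then those passing threshold in singleton concentration series to 50 uM.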

[7] = target: human Tyrosine Protein Kinase Receptor Tie-2 (Tie2), TEK (gene 7010) (UniProt Q02763); test: NVS_ENZ_hTie2: NovaScreen (NVS) Enzymatic Assay for human Tyrosine Protein Kinase Receptor Tie-2 (Tie2) (AID 2283225)
Outline: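 Substrate and product were separated by mobility shift and detected by fluorescence after a 1-hour reaction with recombinant Tie2. Chemicals passing a 25 uM single-point screen were titrated to a maximum of 50 uM. Results were normalized to DMSO baseline.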

[8] = target: bovine Gamma-Aminobutyric Acid Type A Receptor BDZ, alpha 1 site (GABARa1), GABRA1 (gene 780973) (UniProt P08219); test: NVS_LGIC_bGABARa1: NovaScreen (NVS) Ligand-Gated Ion Channel Assay for bovine Gamma-Aminobutyric Acid Type A Receptor BDZ, alpha 1 site (GABARa1) (AID 2283321)
Outline: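 Bovine cortex membrane preparation, benzodiazepine site on GABA-A alpha1; specific radioligand displacement read after 0.75 h by filtration and scintillation. Screen at 25 uM, then singleton titrations up to 50 uM; DMSO baseline.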

[9] = target: human Ephrin type-A Receptor 2 (EphA2), EPHA2 (gene 1969) (UniProt P29317); test: NVS_ENZ_hEphA2: NovaScreen (NVS) Enzymatic Assay for human Ephrin type-A Receptor 2 (EphA2) (AID 2283155)
Outline: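 Enzyme activity of recombinant EphA2 read by fluorescence after mobility-shift separation, 1 h after dosing. Chemicals first tested at 25 uM (duplicate); those passing threshold run as concentration series, top 50 uM, single replicate, relative to DMSO.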

[10] = target: Protein deacetylase HDAC6 (Homo sapiens) (UniProt Q9UBN7); test: NVS_ENZ_hHDAC6: NovaScreen (NVS) Enzymatic Assay for human Histone Deacetylase 6 (HDAC6) (AID 2283164)
Outline: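 Concentration-response runs up to 50 uM followed a duplicate 25 uM single-point screen. Deacetylase activity of recombinant human HDAC6 read by fluorescence after 1 h, with mobility-shift separation of substrate and product; DMSO as baseline.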

PPP2CA (gene 5515) = PPP2CA (gene 5515) (UniProt P67775); test: NVS_ENZ_hPPP2CA: NovaScreen (NVS) Enzymatic Assay for human Protein Phosphatase 2 Aatalytic subunit Alpha (PPP2CA) (AID 2283199)
Outline: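 Cell-free phosphatase activity: fluorescent substrate turnover by recombinant human enzyme, resolved by mobility shift at 1.33 h. Compounds passing the 25 uM duplicate primary screen were rerun in singleton series with a 50 uM top concentration.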

[11] = target: human Raf-1 Proto-Oncogene, serine/threonine Kinase (RAF1), RAF1 (gene 5894) (UniProt P04049); test: NVS_ENZ_hRAF1: NovaScreen (NVS) Enzymatic Assay for human Raf-1 Proto-Oncogene, serine/threonine Kinase (RAF1) (AID 2283216)
Outline: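 Single-point screening at 25 uM (duplicate), followed by singleton concentration-response to 50 uM maximum for chemicals exceeding threshold. Enzyme activity from fluorescent substrate-product mobility-shift separation after 1 h, relative to DMSO.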

[12] = target: human Acetylcholinesterase (AChE), ACHE (gene 43) (UniProt P22303); test: NVS_ENZ_hAChE: NovaScreen (NVS) Enzymatic Assay for human Acetylcholinesterase (AChE) (AID 2283129)
Outline: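 Actives from a duplicate single-point screen (25 uM) were followed up in concentration series. Enzyme activity read by absorbance (colorimetric) 0.33 hour after dosing, cell-free, normalized to DMSO, with loss of signal scored.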

[13] = target: rat Acetylcholinesterase (AChE), Ache (gene 83817) (UniProt P37136); test: NVS_ENZ_rAChE: NovaScreen (NVS) Enzymatic Assay for rat Acetylcholinesterase (AChE) (AID 2283233)
Outline: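 Compounds first screened at 25 uM in duplicate, then those passing threshold tested in concentration series up to 50 uM, against AChE from rat brain membranes. Enzyme activity read by absorbance at 0.33 h; inhibition scored versus DMSO.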

[14] = tested on: rat Monoamine Oxidase, MAO-A, Peripheral (MAOAP), gene 29253; test: NVS_ENZ_rMAOAP: NovaScreen (NVS) Enzymatic Assay for rat Monoamine Oxidase, MAO-A, Peripheral (MAOAP) (AID 2283237)
Outline: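 Scintillation counting tracked MAO-A activity in a cell-free rat liver mitochondrial membrane prep, read 1.17 hours after compound addition. Single-point duplicate testing at 25 uM preceded concentration-response follow-up; activity was fitted relative to DMSO.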

[15] = target: rat Monoamine Oxidase, MAO-B, Peripheral (MAOBP), Maob (gene 25750) (UniProt P19643); test: NVS_ENZ_rMAOBP: NovaScreen (NVS) Enzymatic Assay for rat Monoamine Oxidase, MAO-B, Peripheral (MAOBP) (AID 2283242)
[16] = tested on: rat Monoamine Oxidase, MAO-A, Central (MAOAC), gene 29253; test: NVS_ENZ_rMAOAC: NovaScreen (NVS) Enzymatic Assay for rat Monoamine Oxidase, MAO-A, Central (MAOAC) (AID 2283243);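 further: potency refers to inhibition seen as signal drop below DMSO baseline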
Outline: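 Lysate-based radiometric enzyme assay using rat brain tissue; 1.5 h treatment; 25 uM single-point duplicate screen, concentration-response follow-up; loss of signal versus DMSO.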

[17] = target: Norway rat Vesicular Monoamine Transporter (VMAT2), neurotransmitter transporter, Slc18a2 (gene 25549) (UniProt Q01827); test: NVS_TR_rVMAT2: NovaScreen (NVS) Transporter Assay for Norway rat Vesicular Monoamine Transporter (VMAT2), neurotransmitter transporter (AID 2283376);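 further: actives lower the bound radioligand signal below the DMSO level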
Outline: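 Using rat forebrain membranes, specific radioligand binding to VMAT2 was measured by filtration and scintillation counting after 1 hour. Chemicals screened at 25 uM in duplicate, actives retested in concentration series, DMSO baseline.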

[18] = target: human p21 Activated Kinase 4 (PAK4), PAK4 (gene 10298) (UniProt O96013); test: NVS_ENZ_hPAK4: NovaScreen (NVS) Enzymatic Assay for human p21 Activated Kinase 4 (PAK4) (AID 2283189)
Outline: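 Extracted PAK4 enzyme activity read by fluorescence with mobility-shift separation 1 h after chemical addition. Duplicate single-concentration screen at 25 uM, DMSO as negative control.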

[19] = target: human IkappaB Kinase alpha (IKKa), CHUK (gene 1147) (UniProt O15111); test: NVS_ENZ_hIKKa: NovaScreen (NVS) Enzymatic Assay for human IkappaB Kinase alpha (IKKa) (AID 2283167)
Outline: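 Compounds first run in duplicate at 25 uM, those meeting threshold (e.g. 30% inhibition) retested to maximum 50 uM. Enzyme activity of recombinant IKKa measured by fluorescence with electrophoretic mobility shift separation, 1 hour post-dosing, DMSO baseline.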

Measured: AC50

human Acetylcholinesterase (AChE), ACHE (gene 43), sequence (P22303 whole entry, looked up): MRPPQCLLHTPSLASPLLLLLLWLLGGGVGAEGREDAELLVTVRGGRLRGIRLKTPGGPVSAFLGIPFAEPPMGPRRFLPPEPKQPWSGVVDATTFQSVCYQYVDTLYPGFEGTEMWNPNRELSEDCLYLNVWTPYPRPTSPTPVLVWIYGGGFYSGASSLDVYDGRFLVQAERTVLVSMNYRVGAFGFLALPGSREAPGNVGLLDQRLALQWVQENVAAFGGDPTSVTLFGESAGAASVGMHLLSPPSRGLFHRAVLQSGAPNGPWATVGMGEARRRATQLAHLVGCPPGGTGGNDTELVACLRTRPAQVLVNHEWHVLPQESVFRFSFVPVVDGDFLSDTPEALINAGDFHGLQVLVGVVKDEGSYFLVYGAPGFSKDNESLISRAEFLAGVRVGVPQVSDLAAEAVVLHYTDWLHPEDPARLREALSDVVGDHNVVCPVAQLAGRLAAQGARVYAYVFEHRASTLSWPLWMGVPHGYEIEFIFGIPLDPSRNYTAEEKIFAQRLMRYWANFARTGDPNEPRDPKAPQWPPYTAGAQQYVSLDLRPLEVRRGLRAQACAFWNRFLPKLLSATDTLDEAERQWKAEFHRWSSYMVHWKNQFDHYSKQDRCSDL
rat Monoamine Oxidase, MAO-B, Peripheral (MAOBP), Maob (gene 25750), sequence (P19643 whole entry, looked up): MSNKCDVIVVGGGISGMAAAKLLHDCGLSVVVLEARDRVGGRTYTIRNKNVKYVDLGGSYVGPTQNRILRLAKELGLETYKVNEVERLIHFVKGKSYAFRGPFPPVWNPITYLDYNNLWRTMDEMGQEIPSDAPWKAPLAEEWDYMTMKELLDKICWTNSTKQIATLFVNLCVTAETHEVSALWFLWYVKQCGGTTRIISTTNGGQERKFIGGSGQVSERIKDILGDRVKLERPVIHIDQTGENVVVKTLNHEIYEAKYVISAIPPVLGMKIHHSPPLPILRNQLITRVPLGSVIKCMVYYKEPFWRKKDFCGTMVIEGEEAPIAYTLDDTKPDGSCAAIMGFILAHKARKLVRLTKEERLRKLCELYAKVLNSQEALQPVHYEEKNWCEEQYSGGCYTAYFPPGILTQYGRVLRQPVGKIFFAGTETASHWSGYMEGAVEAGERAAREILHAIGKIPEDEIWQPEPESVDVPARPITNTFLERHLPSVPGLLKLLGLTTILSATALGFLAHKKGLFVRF
human AMP-activated Protein Kinase, alpha 1 (AMPKa1), PRKAA1 (gene 5562), sequence (Q13131 whole entry, looked up): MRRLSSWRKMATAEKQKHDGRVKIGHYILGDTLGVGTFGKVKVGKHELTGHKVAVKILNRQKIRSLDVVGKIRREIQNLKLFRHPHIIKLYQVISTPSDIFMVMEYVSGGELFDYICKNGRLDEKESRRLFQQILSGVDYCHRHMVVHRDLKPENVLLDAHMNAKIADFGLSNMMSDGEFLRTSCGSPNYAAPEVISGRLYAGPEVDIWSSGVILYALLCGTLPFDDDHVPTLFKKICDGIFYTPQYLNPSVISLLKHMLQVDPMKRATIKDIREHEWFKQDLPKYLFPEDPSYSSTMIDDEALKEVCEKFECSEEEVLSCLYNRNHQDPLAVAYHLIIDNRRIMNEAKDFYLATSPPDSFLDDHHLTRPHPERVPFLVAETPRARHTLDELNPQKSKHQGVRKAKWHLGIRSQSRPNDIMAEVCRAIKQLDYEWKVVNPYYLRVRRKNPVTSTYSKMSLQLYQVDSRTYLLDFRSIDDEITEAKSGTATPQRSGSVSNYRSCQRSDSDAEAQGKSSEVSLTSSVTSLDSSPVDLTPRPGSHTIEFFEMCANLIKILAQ
human Fibroblast Growth Factor Receptor 1 (FGFR1), FGFR1 (gene 2260), sequence (P11362 whole entry, looked up): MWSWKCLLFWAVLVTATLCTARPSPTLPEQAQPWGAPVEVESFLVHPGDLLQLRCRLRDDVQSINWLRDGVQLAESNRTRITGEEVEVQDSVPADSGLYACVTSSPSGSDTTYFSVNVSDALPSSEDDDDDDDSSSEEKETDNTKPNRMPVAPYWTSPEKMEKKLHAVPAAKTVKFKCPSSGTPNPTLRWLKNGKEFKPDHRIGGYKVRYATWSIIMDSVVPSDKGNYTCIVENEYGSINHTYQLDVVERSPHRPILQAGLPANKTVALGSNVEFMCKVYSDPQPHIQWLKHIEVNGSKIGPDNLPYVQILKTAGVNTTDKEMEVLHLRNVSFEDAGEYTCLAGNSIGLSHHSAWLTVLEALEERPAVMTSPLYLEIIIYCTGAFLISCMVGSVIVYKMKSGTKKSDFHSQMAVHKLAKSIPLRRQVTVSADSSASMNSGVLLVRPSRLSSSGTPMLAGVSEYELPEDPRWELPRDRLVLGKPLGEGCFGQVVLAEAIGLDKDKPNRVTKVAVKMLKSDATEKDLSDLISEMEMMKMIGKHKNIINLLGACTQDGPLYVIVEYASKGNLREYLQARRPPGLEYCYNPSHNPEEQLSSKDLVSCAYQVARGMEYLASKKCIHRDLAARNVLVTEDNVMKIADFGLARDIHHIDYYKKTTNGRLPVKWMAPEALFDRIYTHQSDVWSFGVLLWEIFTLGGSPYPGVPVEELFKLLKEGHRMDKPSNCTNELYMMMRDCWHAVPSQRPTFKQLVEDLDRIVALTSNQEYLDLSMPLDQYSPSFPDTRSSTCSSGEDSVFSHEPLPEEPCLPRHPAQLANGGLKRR
human Tyrosine Protein Kinase Receptor Tie-2 (Tie2), TEK (gene 7010), sequence (Q02763 whole entry, looked up): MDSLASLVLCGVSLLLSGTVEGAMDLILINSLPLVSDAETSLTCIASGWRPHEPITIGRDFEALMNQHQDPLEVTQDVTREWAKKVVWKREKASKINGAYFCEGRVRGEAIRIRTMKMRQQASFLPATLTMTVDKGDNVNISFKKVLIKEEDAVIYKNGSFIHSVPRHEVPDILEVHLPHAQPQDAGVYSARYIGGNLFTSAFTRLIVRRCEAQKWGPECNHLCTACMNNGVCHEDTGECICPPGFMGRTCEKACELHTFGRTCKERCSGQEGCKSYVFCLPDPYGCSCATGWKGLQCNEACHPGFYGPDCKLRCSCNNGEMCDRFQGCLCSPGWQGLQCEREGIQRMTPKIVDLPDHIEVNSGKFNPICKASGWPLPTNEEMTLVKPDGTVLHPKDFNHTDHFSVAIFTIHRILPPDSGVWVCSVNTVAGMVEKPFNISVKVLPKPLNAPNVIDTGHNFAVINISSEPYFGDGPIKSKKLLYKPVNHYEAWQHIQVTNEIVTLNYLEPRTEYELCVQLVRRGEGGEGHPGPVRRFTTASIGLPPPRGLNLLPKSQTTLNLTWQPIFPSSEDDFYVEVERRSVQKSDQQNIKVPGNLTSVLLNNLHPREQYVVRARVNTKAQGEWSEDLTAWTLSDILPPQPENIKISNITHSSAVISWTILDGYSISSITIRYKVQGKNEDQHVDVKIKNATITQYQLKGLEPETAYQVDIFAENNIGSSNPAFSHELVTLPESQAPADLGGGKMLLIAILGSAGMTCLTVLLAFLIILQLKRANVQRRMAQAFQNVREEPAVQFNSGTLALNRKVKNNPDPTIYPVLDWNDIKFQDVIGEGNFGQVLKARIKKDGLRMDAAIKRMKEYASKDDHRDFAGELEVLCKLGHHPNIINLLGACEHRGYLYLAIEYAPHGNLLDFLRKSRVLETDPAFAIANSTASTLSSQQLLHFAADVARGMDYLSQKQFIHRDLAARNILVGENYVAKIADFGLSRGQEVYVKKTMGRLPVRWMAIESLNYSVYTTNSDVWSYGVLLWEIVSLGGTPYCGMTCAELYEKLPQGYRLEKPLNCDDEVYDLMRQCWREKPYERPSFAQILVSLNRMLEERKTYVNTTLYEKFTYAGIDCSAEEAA
rat Acetylcholinesterase (AChE), Ache (gene 83817), sequence (P37136 whole entry, looked up): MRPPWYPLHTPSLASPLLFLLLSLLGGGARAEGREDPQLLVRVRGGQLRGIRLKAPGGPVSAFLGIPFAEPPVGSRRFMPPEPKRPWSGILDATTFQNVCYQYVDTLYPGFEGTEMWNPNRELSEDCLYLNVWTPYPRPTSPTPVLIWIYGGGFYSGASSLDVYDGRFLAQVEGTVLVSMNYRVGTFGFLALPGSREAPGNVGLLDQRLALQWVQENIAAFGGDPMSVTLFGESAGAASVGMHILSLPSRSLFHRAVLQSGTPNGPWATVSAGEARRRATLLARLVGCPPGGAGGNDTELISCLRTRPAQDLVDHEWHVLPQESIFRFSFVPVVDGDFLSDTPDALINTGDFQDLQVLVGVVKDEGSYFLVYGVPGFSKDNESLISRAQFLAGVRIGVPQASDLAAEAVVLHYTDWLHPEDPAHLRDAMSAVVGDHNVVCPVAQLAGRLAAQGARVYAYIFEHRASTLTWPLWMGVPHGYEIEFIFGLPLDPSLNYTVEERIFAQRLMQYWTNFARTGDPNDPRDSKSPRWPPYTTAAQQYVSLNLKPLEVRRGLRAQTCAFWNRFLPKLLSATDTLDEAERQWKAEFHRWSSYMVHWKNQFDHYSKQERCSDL
Norway rat Vesicular Monoamine Transporter (VMAT2), neurotransmitter transporter, Slc18a2 (gene 25549), sequence (Q01827 whole entry, looked up): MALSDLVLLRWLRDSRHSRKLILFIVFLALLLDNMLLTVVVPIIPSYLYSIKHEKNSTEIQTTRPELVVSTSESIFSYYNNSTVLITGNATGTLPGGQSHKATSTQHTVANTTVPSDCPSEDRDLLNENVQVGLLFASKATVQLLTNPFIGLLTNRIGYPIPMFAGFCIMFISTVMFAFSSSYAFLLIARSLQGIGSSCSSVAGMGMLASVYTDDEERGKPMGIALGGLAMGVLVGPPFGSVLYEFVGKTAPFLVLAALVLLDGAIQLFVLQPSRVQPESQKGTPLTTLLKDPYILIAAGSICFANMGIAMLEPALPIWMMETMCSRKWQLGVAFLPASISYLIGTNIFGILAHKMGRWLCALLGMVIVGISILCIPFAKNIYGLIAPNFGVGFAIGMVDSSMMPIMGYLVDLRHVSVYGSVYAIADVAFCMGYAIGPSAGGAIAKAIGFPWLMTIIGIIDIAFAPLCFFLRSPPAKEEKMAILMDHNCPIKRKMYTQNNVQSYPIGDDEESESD

CCOC(=O)C(C)(C)Oc1ccc(Cl)cc1
inactive: [1] | [2] | [3] | [4] | [6] | [7]
active: [5] 0.218 µM | [8] 25 µM

Cc1ccc(N)cc1O
active: [9] 18.1 µM
inactive: [1] | [3] | [10] | PPP2CA (gene 5515) | [11] | [7]

N=C(N)c1ccc(OCCCCCOc2ccc(C(=N)N)cc2)cc1
active: [12] 19.3 µM | [13] 21.9 µM | [14] 0.504 µM | [15] 0.905 µM | [16] 0.203 µM | [17] 5.98 µM
inactive: [3]

CCOC(=O)CCC(=O)OCC
active: [15] 34.7 µM
inactive: [12] | [18]

CCOC(=O)c1ccc(C2CCC(NC[C@H](O)COc3ccc(O)c(NS(C)(=O)=O)c3)CC2)cc1 (some centres not stated)
active: [12] 23.4 µM | [13] 15 µM

CCCCCCCC/C=C\CCCCCCCC(=O)OC[C@@H](O)[C@H]1OC[C@H](O)[C@H]1O
inactive: [1] | [3] | [10] | [19] | [15]
